According to ChEMBL document CHEMBL4888484, “Replenishing the malaria drug discovery pipeline: Screening and hit evaluation of the MMV Hit Generation Library 1 (HGL1) against asexual blood stage Plasmodium falciparum ,using a nano luciferase reporter read-out” (2022):
The campaign covered roughly 150,000 compounds. About 540 (0.36%) showed an effect of 50% or more. The list comes from a sample in which strong results are over-represented; it also holds similar structures and randomly drawn compounds.

These molecules were tested on Plasmodium falciparum (assay: Primary screen in NF54 nanoGlo assay, in single point, at 2uM, 72h; a lower Z score goes with more inhibition). Conditions: timepoint 72 hour.
Assay type: functional, Erythrocyte

SMILES | % Inhibition | Z score
COCCN1C[C@]2(CCCN(c3ccnc4ccc(C)cc34)C2)CCC1=O | -3% | 0.55
CN(CC(=O)NCCCc1ccco1)c1nnc(N2CCCC2=O)s1 | -11% | 2.07
N[C@H]1C[C@H](c2cc(NCCCc3cccnc3)nc(C3CC3)n2)C1 | 71% | -7.09
c1ccc2c(-c3cc4c(c(O[C@H]5CCOC5)c3)OCCNC4)csc2c1 | -8% | 1.61
CCCN1CCCC[C@H]1C(=O)NCCCn1ccnc1 | -6% | 1.01
Fc1ccc(C2=C[C@@H](c3ccc(Cl)cc3)N3N=C(c4ccc(Cl)cc4)NC3=N2)cc1 | 96% | -14.66
CCc1cc(N2CCN(CCc3ccccc3)C(=O)C2)ncn1 | -15% | 2
CCOc1ccc(S(=O)(=O)N[C@H]2CC[C@@H](CC(=O)O)C2)c(C)c1 | -1% | 0.16
COc1nc(NC[C@H]2CCCN2C(C)C)ncc1F | 64% | -12.06
COc1ccnc(C(=O)N(Cc2cnn(C)c2)C(C)C)c1 | -10% | 1.37
CC(=O)Nc1ncc(Br)cc1C | 33% | -0.41
CC(=O)Nc1ccc2nc(N3CCC(C(=O)N4CCC(N5CCCCC5)CC4)CC3)cc(C)c2c1 | 10% | -1.6
NC(=O)[C@@H]1CN(Cc2ccc(-c3ccc(Cl)cc3)s2)CCO1 | -11% | 1.78
COc1nc(-c2cccc(C(=O)N3C[C@@H]4CC[C@H](C3)C(=O)N4)c2)ncc1F | 68% | -12.2
C=CC[C@]1(C(=O)O)CCCN(Cc2c(C)nn(CC)c2C)C1 | -6% | 1
Nc1ncc(C(=O)N2CCC3(CCCC3)C2)s1 | 6% | -0.8
COCCN1C(=O)[C@@H]2C(Cc3ccc(O)cc3)NC3(C(=O)Nc4c(C)cc(C)cc43)[C@@H]2C1=O (some centres undefined) | -3% | 0.41
Cc1c(-c2cnn(C)c2)cc(C#N)n1C(F)F | -7% | 1.32
Cc1ccc(S(=O)(=O)c2c(NS(=O)(=O)c3ccccc3)n(CCc3ccccc3)c3nc4ccccc4nc23)cc1 | 99% | -11.17
c1cc(-c2nc3cc4ccccc4cc3[nH]2)nc(-c2nc3cc4ccccc4cc3[nH]2)c1 | 100% | -18.05
c1cc(N2CC[C@]3(CCOC3)C2)c2sccc2n1 | -10% | 1.52

SMILES | % Inhibition | Z score
Cc1ccc(CNC(=O)CCNc2c(-c3cccc(F)c3)nc3cnccn23)o1 | -18% | 2.57
COc1ccc([C@@H]2N(c3ccc(Cl)cc3)OC(=O)N2c2ccccc2)cc1 | 1% | -0.09
Cc1ccc(S(=O)(=O)N(CC(=O)N[C@@H]2C[C@H]3CC[C@@H]2C3)c2cccc(Br)c2)cc1 | -15% | 2.16
COc1cccc(CNC(=O)c2cnn3c4c(cnc23)C[C@@H](C)CC4)c1 | 0% | 0.03
Cc1ccc(-n2ncc3c(N)c4c(nc32)CCCC4=O)cc1 | 12% | -2.26
O=C1C2CCCCN2C(=O)N1CC(O)COc1ccc(F)cc1 (centres undefined) | -5% | 0.77
N#Cc1nccnc1O[C@H]1CCCN(C(=O)NCc2ccc(Cl)cc2)C1 | -10% | 1.77
CC(C)(C)c1nc(CNc2ccc(S(=O)(=O)CCO)cc2)no1 | 52% | 1.4
COCC1(CNC(=O)c2ccc(-c3ccncc3C)cc2)CCC1 | 8% | -1
O=C(NCC[C@H]1CCOC1)c1ccc(-c2ccc3cc[nH]c(=O)c3c2)cc1 | -14% | 1.37
C[C@@H]1CN(c2nc(C(F)F)nc3ccc(F)cc23)C[C@H](C)N1 | -4% | 0.64
c1ccc(-c2cn3c(n2)c(-c2ccc4ccccc4n2)cc2ccccc23)cc1 | 76% | -4.16
O=C(C[n+]1nc(-c2n[n+](CC(=O)c3ccccc3)c3n2CCCCC3)n2c1CCCCC2)c1ccccc1 | 6% | -1.08
O=C(CCn1cnc2cc(-c3noc(-c4ccccn4)n3)ccc21)N1CCOCC1 | -9% | 1.86
Cc1ccccc1NC(=O)CN1CCN(Cc2ccccc2)S1(=O)=O | -18% | 1.6
Cc1noc(C)c1CN1C[C@@H]2Oc3cc(F)ccc3C(=O)N(C)[C@@H]2C1 | 91% | -10.61
COc1cc(C(=O)Nc2ccc(Nc3ccc(C)nn3)cc2)cc(OC)c1OC | 13% | -2.29
CC(C)c1nccn1CCC(=O)N1CC[C@H](N)C1 | 6% | -0.94
Cc1cc(-c2cncc(CN3CCC(C(N)=O)CC3)c2)ccc1F | -2% | 0.18
CCc1cnccc1NC(=O)CCCC1CCOCC1 | -3% | 0.38
Cc1[nH]c(CN2CCC[C@H](c3ncc[nH]3)C2)cc1C#N | -1% | 0.23
